Source: PubChem BioAssay
Only some compounds are listed: those with a hit (about 3.1% of all), similar ones and a draw of the others.
PAFAH1B2 inh: inhibitors of human PAFAH1B2; 340,000 compounds, 1.2% hits; inhibition, % at 3.39 µM; AID 492953; recombinant PAFAH1B2, FP-rhodamine activity probe, fluorescence polarization; P68402;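 active = inhibition above the mean of all tested compounds plus 3 SD, cut at about 24% in these data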
E coli Lon inh: inhibitors of E. coli Lon protease. purified E. coli Lon protease, fluorescence polarization. inhibition, % at 7.94 µM. 360,000 compounds, 0.42% hits; in the data active = inhibition above about 13%, passing the limit was not always enough
Rin1-Abl PPI inh: human Rin1-Abl interaction inhibition; P00519+Q13671; TR-FRET Rin1/Abl binding, biochemical; inhibition, % at 7.35 µM; 360,000 compounds, 0.4% hits; in the data active = inhibition above about 5%, passing the limit was not always enough
pPAFAH inh: inhibitors of human plasma PAF acetylhydrolase (pPAFAH); Q13093; 330,000 compounds, 1.5% hits; inhibition, % at 3.39 µM; AID 463082; recombinant pPAFAH, FP-rhodamine probe fluorescence polarization;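 active = inhibition above the mean inhibition across the screen plus 3 SD, cut at about 25% in these data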;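 also: inhibitors block binding of the rhodamine activity-based probe so polarization drops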
Target sequence (Q13093 whole entry, looked up): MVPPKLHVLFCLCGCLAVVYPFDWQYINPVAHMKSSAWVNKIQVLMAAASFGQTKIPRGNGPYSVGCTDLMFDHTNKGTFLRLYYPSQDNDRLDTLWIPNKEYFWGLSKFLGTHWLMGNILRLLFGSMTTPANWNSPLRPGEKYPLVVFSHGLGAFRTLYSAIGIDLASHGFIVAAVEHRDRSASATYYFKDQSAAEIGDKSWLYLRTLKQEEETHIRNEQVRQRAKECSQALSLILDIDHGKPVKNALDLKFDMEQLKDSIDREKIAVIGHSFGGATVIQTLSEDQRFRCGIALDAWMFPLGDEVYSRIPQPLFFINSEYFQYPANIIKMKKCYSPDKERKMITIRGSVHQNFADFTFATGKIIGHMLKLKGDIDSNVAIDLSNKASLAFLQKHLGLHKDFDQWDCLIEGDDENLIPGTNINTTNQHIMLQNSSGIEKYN
PAFAH2 FP inh: PAFAH2 (human) inhibition. Q99487. recombinant PAFAH2, FP-rhodamine activity probe, fluorescence polarization. inhibition, % at 3.39 µM. 340,000 compounds, 0.99% hits;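 active = inhibition above the mean over all tested compounds plus 3 SD, cut at about 30% in these data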;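 also: inhibitors block probe labeling of enzyme so polarization drops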
PAFAH1B3 FP inh: blocks human PAF acetylhydrolase 1B catalytic subunit 3; recombinant PAFAH1B3, FP-rhodamine probe, fluorescence polarization; 340,000 compounds, 0.28% hits; Q15102; inhibition, % at 3.39 µM;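 active = inhibition above the screen-wide average of all tested compounds plus 3 SD, cut at about 25% in these data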
Rin1-Abl confirm: Rin1-Abl interaction inhibition confirmation. shares compounds with Rin1-Abl PPI inh. TR-FRET Rin1-Abl binding, purified proteins. inhibition, % at 7.35 µM. 1,300 compounds, 49% hits. AID 602124
GFP quench-1: quenches GFP fluorescence, counter-screen for Rin1-Abl inhibitors. shares compounds with Rin1-Abl PPI inh. 1,300 compounds, 8.5% hits. inhibition, % at 6.75 µM. inhibitors/quenchers counterscreen. AID 602125;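 also: ABL1-eGFP fusion protein alone without its partner RIN1-SBP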
GFP quench dose: quenches GFP in dose response, Rin1-Abl counter-screen. shares compounds with Rin1-Abl PPI inh. GFP fluorescence interference/quenching counterscreen. IC50, µM. 230 tested, under 10 active; call rule not given here;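 also: ABL1-eGFP fusion protein alone without its RIN1 binding partner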
GFP quench-2: quenches GFP fluorescence in Rin1-Abl counterscreen | AID 602397 | GFP fluorescence quenching counterscreen, biochemical | shares compounds with Rin1-Abl PPI inh | 25 tested, under 10 active | IC50, µM; call rule not given here
Numbers stand for hits; . = inactive; / = no result shown. Rule as the data show it, unless noted: active = inhibition above about 6.5%; inactive = the rest.

SMILES	PAFAH1B2 inh	E coli Lon inh	Rin1-Abl PPI inh	pPAFAH inh	PAFAH2 FP inh	PAFAH1B3 FP inh	Rin1-Abl confirm	GFP quench-1	others
O=C(CCN1C(=O)[C@@H]2Cc3ccccc3CN2C1=O)NCc1ccc(Cl)cc1	.	.	29.1	.	.	.	.	.
O=C(CSCc1ccc(F)cc1)NCc1ccc2c(c1)OCO2	.	.	.	.	.	.	/	/
CC(Sc1ccc(Cl)cc1)C(=O)NCC(c1ccco1)N1CCCCC1 (configuration not stated)	.	.	.	.	.	.	/	/
COc1ccccc1N(C)c1cc2c(c3c1ccn3C)C1CCC2O1 (configuration not stated)	/	.	.	/	/	/	/	/
Cc1cc(=O)oc2c(C)c(OCC(=O)N3CCN(C(=O)C4COc5ccccc5O4)CC3)ccc12 (configuration not stated)	.	.	10.0	.	.	.	.	.
O=C(Cc1ccc(Cl)cc1)NNC(=S)NC(=O)c1cccs1	.	.	.	.	.	.	/	/
COc1ccc2ccccc2c1/C=N/NC(=O)c1cccc(Br)c1	.	.	.	.	.	.	/	/
COc1ccc(N=C2NC(=O)/C(=C\c3ccco3)S2)cc1	.	.	.	.	.	.	/	/
COc1ccc(CCNC(=O)C2CCCN2C(=O)Nc2ccc(F)cc2)cc1OC (configuration not stated)	.	.	.	.	.	.	/	/
COC(=O)C1CCN(C(=O)COC(=O)Cc2c[nH]c3ccccc23)CC1	.	.	5.2	.	.	.	.	.
CC1(c2nnc(-c3ccncc3)o2)CC(c2c(Cl)cccc2Cl)=NO1 (configuration not stated)	.	.	38	.	.	.	27	.
Cc1cccc(C)c1-n1nnnc1C1(C)CCC(=O)N1CCCN1CCOCC1 (configuration not stated)	/	.	/	/	/	/	/	/
COc1ccc(NC(=O)c2ccc(-c3ccc([N+](=O)[O-])cc3)o2)cc1	.	.	.	.	.	.	/	/
CCOC(=O)N1CCN(CCC(=O)Nc2ccc(Br)c(C)c2)CC1	.	.	8.9	.	.	.	11	.
COc1cccc(C(NC(C)=O)c2ccc3cccnc3c2O)c1 (configuration not stated)	.	.	6.7	.	.	.	9.6	.
CC1(c2nnc(-c3ccncc3)o2)CC(c2ccc([N+](=O)[O-])cc2)=NO1 (configuration not stated)	.	.	18	/	.	.	21	.
O=C(COC(=O)COc1ccccc1)NCCc1ccccc1	.	.	.	.	.	.	/	/
c1ccc2c(-c3cccc4nccn34)cncc2c1	/	.	.	/	/	/	/	/
Oc1ccc(/C=N/Nc2cccc(Cl)n2)c(O)c1	.	.	8.1	.	.	.	.	.
Cc1c(Cl)cccc1NC(=O)c1cc(S(=O)(=O)N2CCOCC2)cn1C	.	.	8.4	.	.	.	.	.
COc1cc(C(=O)NC(C)c2ccccc2)ccc1OCC(=O)N1CCOCC1 (configuration not stated)	.	.	.	.	.	.	/	/
CC(=O)c1cccc(N(CC(=O)NC2CCCC2)C(=O)c2ccc(C)s2)c1	.	.	7.5	.	.	.	.	.
CCCCC(=O)C1CCN(Cc2ccccc2)CC1	.	.	11	.	.	.	17	.	GFP quench dose=.
CCCCSc1cc(=O)[nH]c(N)n1	.	.	28.7	.	.	.	21.4	.	GFP quench dose=.
CSc1nc2sc3c(c2c(=O)[nH]1)CCC3	.	.	5.8	.	.	.	.	.
SMILES	PAFAH1B2 inh	E coli Lon inh	Rin1-Abl PPI inh	pPAFAH inh	PAFAH2 FP inh	PAFAH1B3 FP inh	Rin1-Abl confirm	GFP quench-1	others
COC(=O)C(C(=O)OC)C1C=CCN(C(C)=O)C1 (configuration not stated)	.	.	.	/	.	.	/	/
Cc1ccc(-n2c(SCC(=O)NCc3ccco3)nnc2-c2cccnc2)c(C)c1	.	.	11.6	.	.	.	9.7	.
O=C1O[C@@H](c2ccccc2)C[C@@H](O)C(=O)CCCc2ccccc21	/	.	/	/	/	/	/	/
O=c1cc(CO)oc(CN2CCN(CCO)CC2)c1O	.	.	6.5	.	.	.	.	.
CCOc1ncccc1C(=O)OCC(=O)Nc1c(C)cccc1C	.	.	.	.	.	.	/	/
Nc1ccn(C(C=O)CC(C=O)CO)c(=O)n1 (configuration not stated)	/	.	.	/	/	/	/	/
CCOc1ccc(CCNC(=O)COC(=O)c2[nH]c(C)c(C(C)=O)c2C)cc1OCC	/	.	.	/	/	/	/	/
O=c1cc(OCc2ccccc2)cc[nH]1	.	.	96	.	.	.	99	.	GFP quench dose=.;GFP quench-2=.
C[C@H](CO)N1C[C@H](C)[C@@H](CN(C)S(=O)(=O)c2cccs2)Oc2c(NC(=O)NC3CCCCC3)cccc2C1=O	.	.	.	.	.	.	/	/
CCC(CC)CN1CCC(CN2C(=O)C(=O)NC[C@@H]2CC(C)C)CC1	/	.	19	/	/	/	14	.
CCOC(=O)C1(Cc2ccc(OC)cc2)CCN(C(=O)CN2CCCCC2=O)CC1	/	.	9.9	.	/	/	.	.
CCOc1ccc(Cn2c3ccc(OC)cc3c3nc4ccccc4nc32)cc1OC	.	.	.	.	.	.	/	/
COc1cc(/C=N/NC(=O)C(=O)NCC2CCCO2)ccc1O (configuration not stated)	.	.	.	.	.	.	/	/
CC[C@@H](NCCCn1ccc(NC(=O)OCc2ccccc2)nc1=O)c1ccccc1	/	.	8.4	/	/	/	8.8	.
Cn1nc(C2CC2)cc1NC(=O)C1(C)CCN1C(=O)CC(c1ccccc1)c1ccccc1 (configuration not stated)	/	.	.	/	/	/	/	/
CCOc1ccc(CN(C)C(=O)CCNC(=O)c2ccco2)cc1	.	.	8.6	.	.	.	.	.
COC(=O)/C(=C/Nc1ccccc1)[N+](=O)[O-]	.	.	.	.	.	.	/	/
COc1cccc(/C=N/NC(=O)c2ccc3nc[nH]c3c2)c1O	.	.	.	.	.	.	/	/
CC(C)(C)[C@H]1C=C(C(=O)N2CCN(Cc3ccccc3)CC2)O[C@@H](OCCCCO)C1	.	.	15.7	.	.	.	.	.
COc1cccc(CN(C)C(=O)CSCC(=O)Nc2cccc(C)c2)c1OC	.	.	.	.	.	.	/	/
